From PubChem BioAssay (EPA / NIEHS)
Calls of active or inactive are those of the source. The calls were made as follows: active = hit-call score of the fitted dose curve at least 0.9, where 1 is the maximum; inactive = score below 0.9.

Assay: ATG_SREBP_CIS: Attagene CIS-FACTORIAL HepG2 Assay for human Sterol Regulatory Element Binding (SREBP) (AID 2282962)
Conditions: HepG2 Attagene cis-factorial SREBP reporter, mRNA; actives raise or lower the signal
Procedure: ATG_CIS is a cell-based, multiplexed-readout assay that uses HepG2, a human liver cell line, with measurements taken at 24 hours after chemical dosing in a 24-well plate.ATG_SREBP_CIS is one of 52 assay component(s) measured or calculated from the ATG_CIS assay. It is designed to make measurements of mRNA induction, a form of inducible reporter, as detected with fluorescence intensity signals by Reverse transcription polymerase chain reaction (RT-PCR) and Capillary electrophoresis technology.Data from the assay component ATG_SREBP_CIS was analyzed into 1 assay endpoint. This assay endpoint, ATG_SREBP_CIS, was analyzed with bidirectional fitting relative to DMSO as the negative control and baseline of activity. Using a type of inducible reporter, measures of mRNA for gain or loss-of-signal activity can be used to understand the reporter gene at the transcription factor-level as they relate to the gene SREBF1. Furthermore, this assay endpoint can be referred to as a primary readout, because this assay has produced multiple assay endpoints where this one serves a reporter gene function. To generalize the intended target to other relatable targets, this assay endpoint is annotated to the dna binding intended target family, where the subfamily is basic helix-loop-helix leucine zipper.
Human liver HepG2 cells are transiently transfected with multiple reporter transcription units (MRTUs) in 6-well plates using FuGene 6 reagent (Roche; 3 ml FuGene/1 mg DNA). The MRTU constructs are regulated by a cis-regulating element (promoter). […] A major difference between the CIS and TRANS system is that in CIS activities of endogenous TFs are measured, whereas the TRANS assay evaluates changes in activities of exogenous, chimeric NR-Gal4 proteins. […] At the end of 24 hour incubation, total RNA was isolated using TriZol reagent (Invitrogen). The isolated RNA is then reverse-transcribed using oligo(dT) primer and Mo-MLV reverse transcriptase (Invitrogen) with DNAse I (Ambion) treatment for 30 min. The one-tenth of the produced cDNA was amplified by PCR using Taq DNA polymerase (Invitrogen) and two reporter sequence-specific primers. The PCR products were fluorescently labeled by primer extension with 6-arboxyfluorescein (6-FAM) 5'-labeled reporter sequence-specific primer (2 min at 95 C, 20 s at 68 C and 10 min at 72 C) and these products were digested with 5U of HpaI (New England Biolabs) for 2h at 37 C. The fragments were purified using Qiaquick PCR columns (Qiagen), analyzed on an ABI 3130xL genetic analyzer (Applied Biosystems) with peak positions identified by using a set of X-rhodamine (ROX)-labeled MapMarker1000 molecular weight standards (BioVentures). The raw capillary electrophoresis data was processed using Attagraph software (Attagene).

| Structure (SMILES) | outcome | AC50 |
| --- | --- | --- |
| C=C(C)CCCC | inactive |  |
| CCN=C1C=CC(=C(c2ccc(N(CC)CC)cc2)c2ccc(N(CC)CC)cc2)c2ccccc21 | inactive |  |
| COC(F)(C(F)F)C(F)(F)F (stereo not given) | inactive |  |
| Oc1ccc(C2(c3ccc(O)c(C4CCCCC4)c3)CCCCC2)cc1C1CCCCC1 |  | 27 µM (active) |
| C[Si](C)O[Si](C)C | inactive |  |
| CCOCN(C(=O)CS(=O)(=O)O)c1c(C)cccc1CC | inactive |  |
| CCCCCCCCCCCC(=O)Cl |  | 41.2 µM (active) |
| O=C=Nc1cccc2c(N=C=O)cccc12 | inactive |  |
| CC1=CCC2C(=O)OC(=O)C2C1 (stereo not given) | inactive |  |
| OCC(F)(F)C(F)(F)C(F)(F)C(F)(F)C(F)(F)C(F)(F)CO | inactive |  |
| CO[Si](CCCOCC1CO1)(OC)OC (stereo not given) | inactive |  |
| CCCCCCCC/C=C\CCCCCCCC(=O)N(C)CC(=O)O |  | 11.1 µM (active) |
| C#CC(O)CCC (stereo not given) | inactive |  |
| O=C1C=CC(=O)N1c1ccc(Cc2ccc(N3C(=O)C=CC3=O)cc2)cc1 | inactive |  |
| CC(C)Nc1ccc(NC(C)C)c2c1C(=O)c1ccccc1C2=O | inactive |  |
| O=C(O)CCC(F)(F)C(F)(F)C(F)(F)F | inactive |  |
| CC(C)(C)c1cc(Cc2cc(C(C)(C)C)c(O)c(C(C)(C)C)c2)cc(C(C)(C)C)c1O | inactive |  |
| N#CCCOCCC#N | inactive |  |
| CNS(=O)(=O)C(F)(F)C(F)(F)C(F)(F)C(F)(F)C(F)(F)C(F)(F)C(F)(F)C(F)(F)F | inactive |  |
| C[C@]12CC[C@H]3C(=CCc4cc(O)ccc43)[C@@H]1CCC2=O | inactive |  |

| Structure (SMILES) | outcome | AC50 |
| --- | --- | --- |
| CC(C)(C)c1cc(CCC(=O)NCCCCCCNC(=O)CCc2cc(C(C)(C)C)c(O)c(C(C)(C)C)c2)cc(C(C)(C)C)c1O | inactive |  |
| NCC(F)(F)C(F)(F)C(F)(F)C(F)(F)C(F)(F)C(F)(F)C(F)(F)C(F)(F)F | inactive |  |
| CCCCCCCCCCCCCCCCC | inactive |  |
| CCOC(=O)CC(=O)C(F)(F)C(F)(F)F | inactive |  |
| CC(C)OC(=O)COc1ccc(Cl)cc1Cl | inactive |  |
| CCCCCCCCCCCCC[N+](C)(C)Cc1ccccc1 | inactive |  |
| CSc1ccc(Cl)cc1 | inactive |  |
| CCCCCCCCCc1ccc(OCCO)cc1 |  | 3.56 µM (active) |
| CCc1cccc(C)c1N(C(=O)C(=O)O)C(C)COC (stereo not given) | inactive |  |
| CC(C)C(=O)OCc1ccccc1 | inactive |  |
| CSc1ccc(O)cc1C | inactive |  |
| O=C(Cl)C(F)(F)C(F)(F)C(F)(F)C(F)(F)C(F)(F)C(F)(F)F | inactive |  |
| COc1ccccc1C=O | inactive |  |
| COCCC(=O)OC | inactive |  |
| NC(=O)C(F)(F)C(F)(F)C(F)(F)C(F)F | inactive |  |
| Brc1nc2ccccc2s1 | inactive |  |
| CC1=CCC(=O)O1 | inactive |  |
| O=C1c2ccccc2C(=O)c2c(Cl)cccc21 | inactive |  |
| CCN(CCO)S(=O)(=O)C(F)(F)C(F)(F)C(F)(F)C(F)(F)C(F)(F)C(F)(F)C(F)(F)C(F)(F)F | inactive |  |
| CC(O)C#CC(C)O (stereo not given) | inactive |  |
